For 13 compounds, growth results are on record in PubChem BioAssay (NCI).

About 83,000 compounds went through this panel and 20% of them were active in at least one assay; those are over-represented in the sample as a whole.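 Results are percent growth after 48 hours of single-concentration exposure. 100 means growth as in untreated cells, lower positive values show inhibition; negative values down to -100 show cell death.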 Values without a mark were called inactive. Calls of active or inactive are those of the source. Rule for the calls: active = growth percent below 10; inactive = the rest.

What all share (experiment): NCI-60 one-dose screen, 48 h (100 = growth as untreated, 0 = no growth, -100 = all killed)
Holding throughout (conditions): 10 µM unless noted

Assay [1] has as its system SR leukemia.
Assay [2] relates to RPMI-8226 leukemia.
Assay [3] has as its system OVCAR-8 ovarian.
Assay [4] deals with OVCAR-5 ovarian.
Assay [5] relates to OVCAR-4 ovarian.
Assay [6] relates to SK-OV-3 ovarian.
Assay [7] relates to IGROV1 ovarian.
The test system of assay [8] is OVCAR-3 ovarian.
Assay [9] has as its system HS 578T breast.
Assay [10] concerns NCI/ADR-RES ovarian.

As to `C[C@@H]1[C@H]2[C@H](C=C3[C@@H]4CC[C@H]5Cc6nc7c(nc6C[C@]5(C)[C@H]4C[C@@H](O)[C@@]32C)C[C@@H]2CC[C@H]3C4=C[C@@H]5O[C@@]6(CC[C@](C)(CO)O6)[C@@H](C)[C@@]5(O)[C@@]4(C)[C@H](O)C[C@@H]3[C@@]2(C)C7)O[C@]12CCC(C)(C)O2`, the growth is 2.45% (active) in assay [1]; -29.9% (active) in [2]; 50.9% in assay [3]; 8.43% (active) in assay [4]; 55.5% in [5]; 9.45% (active) in assay [6]. For the same compound, the growth in [7] was 38.6%; in assay [8], 50%; in assay [9], -4.77% (active); in assay [10], 54%.
Turning to `Cc1ccc2nc3c(n2c1)C(=O)C(=O)c1ccccc1-3`, the growth in assay [1] is -44.5% (active); in [2], -51.9% (active); in assay [3], -68.1% (active); in [4] it was -74% (active); in [5], -98.4% (active); in [6] it was -90.9% (active). Besides, the growth in assay [7] was -49.1% (active); in assay [8], -82.5% (active); in assay [9], -15.6% (active); in assay [10], -3.7% (active).
In the case of `COc1cccc(-c2nc3cc(NC(=O)c4ccc(Cl)c(C#N)c4)ccc3o2)c1`, the growth in assay [1] was 38.2%; in [2] it was -2.38% (active); in assay [3], -54.6% (active); in [4], 73.3%; in assay [5] it was -90.4% (active); in assay [6], 15.6%. The growth was 72.4% in [7], -30.6% (active) in assay [8], 39.1% in [9] and 3.74% (active) in assay [10].
For the compound `O=C1/C(=C\c2coc3ccccc3c2=O)c2ccccc2N1c1c(Cl)cccc1Cl`, the growth is 19.5% in assay [1]; 10.2% in assay [2]; 31.6% in [3]; 102% in [4]; 49.5% in assay [5]; 74.8% in assay [6]. In addition, the growth in assay [7] was 48.7%; in [8] it was 16.8%; in [9] it was 27.4%; in assay [10] it was 36.1%.
Turning to `Cc1ccc(C2=Nc3c(ccc4c(C)c(C)c(=O)oc34)OC2)cc1`, the growth in assay [1] is 103%; in assay [2], 94.4%; in assay [3] it was 98.6%; in assay [4], 103%; in [5], 116%; in assay [6], 106%. The growth in [7] was 98.5%; in assay [8], 107%; in [9] it was 110%; in assay [10] it was 97.3%.
With `O=C(CC(C(=O)c1ccccc1)N1CCN(Cc2ccccc2)CC1)c1ccccc1` (stereo not given), the growth in assay [1] is 57.2%; in assay [2], 28.7%; in assay [3], 90.7%; in assay [4] it was 86.3%; in assay [5] it was 86.5%; in [6] it was 112%. In addition, the growth in [7] is 119%; in assay [8], 58.8%; in assay [9], 92.5%; in assay [10], 97.1%.
On to `CCCCCCCCCCOC(C)=O`, for which the growth in assay [1] was 98.6%; in assay [2], 99.1%; in assay [3] it was 101%; in assay [4], 101%; in assay [5] it was 103%; in [6], 110%. In addition, the growth in assay [7] was 96.2%; in [8] it was 110%; in assay [9] it was 101%; in assay [10], 111%.
Consider `N/C(=N\C(N)=N\c1nc2ccccc2s1)c1ccnc(Cl)c1`, for which the growth in [1] was 18.9%; in [2], 15.2%; in [3], 39.5%; in assay [4], 57.9%; in [5] it was 79.1%; in [6] it was 48.5%. In addition, the growth was 37.2% in [7], 4.62% (active) in [8], 25.7% in assay [9] and 18.3% in [10].
On to `c1ccc(Nc2ccc(Nc3nc(-c4ccccc4)nc4ccccc34)cc2)cc1`, for which the growth was 52.1% in assay [1]; 48.9% in assay [2]; 76.3% in assay [3]; 81.5% in assay [4]; 94.1% in assay [5]; 107% in [6]. Moreover, the growth was 96.7% in assay [7], 101% in assay [8], 92.9% in [9] and 79% in [10].
Turning to `COc1cc(/C=N/NC(=O)c2ccc(C(F)(F)F)nc2Nc2ccc(Cl)cc2C)ccc1O`, the growth in [1] is -14.6% (active); in assay [2], 26.8%; in assay [3] it was 46.7%; in [4], 57.5%; in assay [5], 27.2%; in assay [6], 44.3%. In addition, the growth was 25.1% in [7], 30.4% in assay [8], -15.1% (active) in [9] and 30.3% in assay [10].
`Cc1ccccc1NC(=O)NC(CC(N)=O)c1ccc2c(c1)nc(-c1cccc(Oc3ccc(C(C)(C)C)cc3)c1)n2CCCN1CCCCC1C` (stereo not given): the growth is -33.9% (active) in [1]; -29.2% (active) in assay [2]; 3.11% (active) in assay [3]; 88.8% in assay [4]; 66.5% in assay [5]; 103% in [6]. Moreover, the growth was 46.4% in assay [7], 53.2% in [8], 6.75% (active) in assay [9] and 94.3% in assay [10].
Take `O=C(Nc1cccc(Cl)c1)Nc1cccc(Cl)c1`: the growth in assay [1] was 66.4%; in assay [2], 3.08% (active); in [3], 77%; in assay [4], 86.8%; in [5], 62.4%; in assay [6], 93.4%. Also, the growth in assay [7] was 91.4%; in assay [8], 15.1%; in [9], 80.7%; in assay [10] it was 55.6%.
`CC(C)C[C@H](NC(=O)/C=C/Cn1ccc2ccccc2c1=O)B(O)O`: the growth in [1] was 9.14% (active); in assay [2], 11.1%; in [3], 86.8%; in assay [4], 47.2%; in [5], 89.3%; in assay [6] it was 69.2%. The growth in [7] is 77%; in assay [8] it was 0.848% (active); in assay [9] it was 43.8%; in assay [10], 106%.
